The source of these data is PubChem BioAssay AID504891 (National Center for Advancing Translational Sciences (NCATS), 2011).

About 35 (0.009%) of roughly 390,000 compounds were called active. About 6% were inconclusive and are not listed. The list comes from a sample in which actives are over-represented; it also holds similar structures and randomly drawn compounds. Values without a mark were called inactive. Calls come from the whole dose curve; as a rule, active = well fitted inhibition curve with a large enough effect in the polarisation, with a control signal flat (not every such curve was filed as active); inconclusive = small, poorly fitted or top-dose-only effect, or effect the other way, or a change in a side signal; inactive = no such curve, though single readings can be large or run the other way; the % refers to the polarisation.

Peptidyl-prolyl cis-trans isomerase NIMA-interacting 1 (Homo sapiens), sequence (Q13526 whole entry, looked up): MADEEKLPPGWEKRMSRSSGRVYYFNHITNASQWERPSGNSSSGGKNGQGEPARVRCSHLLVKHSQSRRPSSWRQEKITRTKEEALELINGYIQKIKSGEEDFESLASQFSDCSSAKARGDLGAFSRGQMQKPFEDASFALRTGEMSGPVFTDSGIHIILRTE

This experiment has as its target Peptidyl-prolyl cis-trans isomerase NIMA-interacting 1 (Homo sapiens) (UniProt Q13526). Description: qHTS Assay to Find Inhibitors of Pin1. The conditions noted are these: Pin1 FP peptide displacement, HiFluor488, 10 min; series mostly up to 115 µM. The text has this: NIH Molecular Libraries Probe Production Network [MLPCN]
NIH Chemical Genomics Center [NCGC]
The unique chemical properties of Pro allow for the adoption of two completely distinct amide bond conformations (cis and trans). Peptidyl-prolyl cis/trans isomerases (PPIases) are evolutionary conserved enzymes that catalyze cis/trans isomerization of peptidyl-prolyl peptide bonds. Distinct from all other PPIases such as cyclophilins and FK506-binding proteins (FKBPs), Pin1 binds a subset of phos.Ser/Thr-Pro-containing proteins using its protein-targeting WW domain and isomerizes only specific phos.Ser/Thr-Pro bonds, which cannot be effectively catalyzed by other known PPIases.
Pin1-catalyzed conformational regulation can control a spectrum of activities of many key regulators in diverse cellular processes such as cell growth, genotoxic and other stress responses, immune response, germ cell development, neuronal differentiation and survival. Pin1 has emerged as a novel molecular timer that modulates its multiple targets at various steps of a given cellular process to synergistically control the amplitude and duration of a cellular response or process. Importantly, Pin1 is tightly regulated by multiple levels and its deregulation has an important role in a growing number of pathological conditions, including cancer, Alzheimer's disease, aging, asthma and microbial infection, providing a potentially new therapeutic option.
The goal of this screen is to find small-molecule inhibitors of Pin1 using a fluorescence polarization competition assay. A HiFluor-488-labeled peptide binds to the active site of Pin1 and can be displaced by compounds. Compounds were screened as a concentration-titration series that ranged from 57 uM to 0.7 nM.
NCGC Assay Protocol Summary:
Pin1 (0.6 uM) was dispensed into black, solid 1536-well plates at 2 uL/well in 10 mM HEPES (pH 7.5), 10 mM NaCl, 0.01% Tween20, 1 mM DTT, and 1% glycerol. Then, 23 nL of compounds or DMSO were delivered to each well using a pin tool. Two uL of Pin1-1b-HiFluor488 peptide (10 mM HEPES (pH 7.5), 10 mM NaCl, 0.01% Tween20, 1 mM DTT, and 1% glycerol, 0.02 uM Pin1-1b-HiFluor488) was then dispensed, and plates were incubated at room temperature for 10 min. The plates were measured on a ViewLux plate reader for fluorescence polarization signal using a 480/20 nM nm excitation filter and 540/25 nM nm S and P emission filters with a 20 second exposure. The %Activity was determined from the corrected fluorescence polarization values. Unlabeled Pin1-1c peptide was used as a control (3.5 mM two-fold serial; 20 uM final concentration) along with a 1x (0.3 uM) and 0x (no-enzyme) Pin1 enzyme control to normalize %Activity of identified inhibitors; 0x enzyme values corresponded to 100%Activity (full inhibition), while 1x Pin1 enzyme values were used to normalize 0%Activity (no inhibition).
Concentration-response curves were fitted to the signals arising from the resulting fluorescence polarization. The concentration-effect curves were then classified based on curve quality (r2), response magnitude and degree of measured activity, and compounds were subsequently categorized based on their curve class.
Keywords: Peptidyl prolyl isomerase, Pin1, fluorescence polarization, MLSMR, MLPCN, NIH Roadmap, qHTS, NCGC
A general note: qHTS replaces the single test concentration by a dilution series.
Turning to `CCOC(=O)N1CCc2c(sc3c2c(=O)n(Cc2ccccc2)c(=O)n3CC(=O)Nc2cccc(C)c2)C1`, the activity, negative = inhibition entry is “inactive”.

For `CC(CNC(=O)c1nnc(Cc2cccc(F)c2)o1)c1ccccc1` (stereo unspecified), the activity, negative = inhibition result is “inactive”. In the case of `CCc1cccc(C)c1NS(=O)(=O)c1ccc(-c2cc(C)no2)s1` it was “inactive”; in that of `CCOC(=O)c1c(N)n(-c2cccc(C)c2C)c2nc3ccccc3nc12`, “inactive”; in that of `CC(=O)NC(c1cccs1)c1cc(Cl)c2cccnc2c1O` (stereo unspecified), “inactive”. For `COc1ccc(C2Nc3ccccc3C(=O)N2Cc2ccc(Cl)cc2)cc1COc1ccc(NC(C)=O)cc1` (stereo unspecified) the value was “inactive”; for `COC(=O)c1ccc(NC(=O)c2cnn(-c3ccc(Cl)cc3)c2C2CCN(C(=O)OC(C)(C)C)CC2)cc1`, “inactive”. In the case of `Cc1ccc(C(=O)NC2CCN(C#N)CC2)cc1` it was “inactive”; in that of `COc1cccc(C(=O)N(Cc2cccc(Cl)c2)Cc2ccco2)c1`, “inactive”. In the case of `O=C(c1ccco1)n1nc(-c2ccc(Cl)cc2)nc1NCc1ccccc1`, the activity, negative = inhibition entry was “inactive”. With `N#Cc1nc(NCc2ccc(Cl)c(Cl)c2)c2ncn(CCCO)c2n1`, the activity, negative = inhibition result is “inactive”. For `O=C(Cn1c(-c2cccs2)cc2ccccc21)NCCc1ccc(Cl)cc1` the value was “inactive”. In the case of `Cc1cccc(CNC(=O)c2cnc3sc(N4CCCCC4)nn3c2=O)c1` it was “inactive”; in that of `NC(=O)C1CCN(C(=O)c2cccc(NC(=O)c3nsc4ccccc34)c2)CC1`, “inactive”. Take `CC(=O)OCC(NC(=O)C(Cc1ccccc1)NC(=O)OC(C)(C)C)C1OC(n2ccc(=O)[nH]c2=O)C(OC(C)=O)C1OC(C)=O` (stereo unspecified): the activity, negative = inhibition entry was “inactive”. In the case of `Cc1cc(C)n2ncc(C(=O)Nc3cccc(C#N)c3)c2n1` it was 1.24% [at 28.7 µM]; in that of `Cc1ccc(Cn2c(=O)n(-c3ccc(C)cc3)c(=O)c3c2c2cc(C)ccc2n3C)cc1`, “inactive”; in that of `CCN(CC)/[N+]([O-])=N/Oc1cc(O/[N+]([O-])=N/N2CCCC2CO)c([N+](=O)[O-])cc1[N+](=O)[O-]` (stereo unspecified), “inactive”. On to `O=C1NS(=O)(=O)c2ccccc21`, for which the activity, negative = inhibition entry was “inactive”. For `COC(=O)c1cnn(-c2ccc(C(=O)Nc3ccc(OC(F)(F)F)cc3)cc2)c1N` the value was “inactive”; for `O=[S+]([O-])(c1ccc2c(c1)OCCO2)N1CCN([S+](=O)([O-])c2c(Cl)cc(Cl)cc2Br)CC1`, “inactive”. In the case of `COc1cccc(C(=O)NC2CCN(C#N)CC2)c1` it was “inactive”; in that of `CC(C)(C)c1ccc(C(=O)NCC(c2ccc(Cl)cc2)N2CCOCC2)cc1` (stereo unspecified), “inactive”. Take `Cc1ccc(C)c(N2CCN(C(=O)C3CCC(CNS(=O)(=O)c4cccs4)CC3)CC2)c1` (stereo unspecified): the activity, negative = inhibition entry was “inactive”.

As to `CCCc1cc(=O)n2[nH]c(NCc3ccc(CC)cc3)nc2n1`, the activity, negative = inhibition result was “inactive”. In the case of `CCCCN(CC)CCCNC(=O)Cn1ncc2c([nH]c3ccc(C)cc32)c1=O` it was “inactive”; in that of `COCCNS(=O)(=O)c1cc(-c2nn3c(C)nnc3c3ccccc23)ccc1C`, “inactive”; in that of `C=C1CCN(Cc2ccc(OC)cc2)S(=O)(=O)c2ccccc21`, “inactive”. Take `COc1ccccc1Cc1nc2ccccc2nc1SCC(=O)N1CCCc2ccccc21`: the activity, negative = inhibition result is “inactive”.

As for `O=c1c2ccccc2nc2sc(Nc3ccc4c(c3)OCO4)nn12`, the activity, negative = inhibition result was “inactive”. As to `CCCCN(C)CCCNC(=O)CN1N=C(c2ccc(OC)cc2)CCC1=O`, the activity, negative = inhibition entry was “inactive”.

As for `COc1ccc(Br)cc1C1C2C=CCC(C)C2C(=O)N1Cc1ccccc1` (stereo unspecified), the activity, negative = inhibition result is “inactive”. For `COc1cccc(OC2=NS(=O)(=O)c3ccccc32)c1` the value was “inactive”. For `COc1cc(OC)c2c(c1C(CCN1CCCCC1)c1ccc(N(C)C)cc1)OC(=O)CC2c1ccc(N(C)C)cc1` (stereo unspecified) the value was “inactive”. For `CC(=O)c1sc(N2C(=O)c3oc4ccccc4c(=O)c3C2c2ccc(C)cc2)nc1C` (stereo unspecified) the value was “inactive”.

On to `COc1ccc(CN(Cc2ccccc2)C(=O)c2ccc(O)cc2)cc1COc1ccc(NC(C)=O)cc1`, for which the activity, negative = inhibition entry was “inactive”. In the case of `COc1ccc(C2=Nn3c(nnc3-c3ccccc3O)SC2)cc1` it was “inactive”. In the case of `Cc1cc2c(s1)c1cnn(Cc3c(F)cccc3Cl)c(=O)c1n2C` it was “inactive”; in that of `CCOc1ccc2oc(=O)cc(CN3CCN(C(=O)c4ccc(F)cc4)CC3)c2c1`, “inactive”; in that of `COc1cc(OC)c(NC(=O)c2nc(-c3ccncc3)no2)cc1Cl`, “inactive”. As for `CC1CCCN(S(=O)(=O)c2ccc3[nH]c(=O)cc(C(=O)NCCc4ccc(Cl)cc4)c3c2)C1` (stereo unspecified), the activity, negative = inhibition entry is “inactive”. On to `Cc1ccc(-c2nc3ccccn3c2Nc2c(C)cccc2C)o1`, for which the activity, negative = inhibition result is “inactive”. In the case of `COc1ccc(C2Nc3cccc(OC)c3C(=O)N2Cc2ccccc2)cc1COc1ccc(NC(C)=O)cc1` (stereo unspecified) it was “inactive”; in that of `Cc1cccc(N2CCN(S(=O)(=O)c3ccc4[nH]c5c(c4c3)CCCCC5)CC2)c1C`, “inactive”; in that of `CCC(=O)N1CCc2cc(CNS(=O)(=O)c3ccc(Br)s3)ccc21`, “inactive”.

Take `CCn1c(C)c(C)c2cc(C(=O)NCCc3cc(OC)ccc3OC)ccc21`: the activity, negative = inhibition entry was “inactive”.

With `COc1cc(C(=O)N2CCN(c3ccc(Nc4ccc(C)cc4)nn3)CC2)cc(OC)c1OC`, the activity, negative = inhibition result is “inactive”. For `CC1CCC2(CC1)N=C(c1ccccc1)C(=O)N2CC(=O)Nc1ccc(F)c(Cl)c1` (stereo unspecified) the value was “inactive”. With `CCOc1ccccc1CNC(=O)c1ccc2c(c1)nc1n2CCC(C)C1` (stereo unspecified), the activity, negative = inhibition entry was “inactive”.

Take `O=c1c2ccccc2nc2sc(Nc3ccc(Oc4ccccc4)cc3)nn12`: the activity, negative = inhibition entry is “inactive”. For `NC(=O)C1CCN(c2ncc(-c3ccc(Cl)cc3)s2)CC1` the value was “inactive”. In the case of `COc1ccc(N2CCN(S(=O)(=O)c3ccc4c(c3)CC(=O)N4)CC2)cc1` it was “inactive”; in that of `Cc1noc(C)c1-c1ccc2ncnc(NCc3ccc(F)c(F)c3)c2c1`, “inactive”; in that of `Cn1nnnc1Sc1ncnc2scc(-c3ccccc3[N+](=O)[O-])c12`, “inactive”. Regarding `CC(=O)Nc1ccc(S(=O)(=O)N2N=NC3C2C2CC4C3(CN(C(=O)OC(C)(C)C)S4(=O)=O)O2)cc1` (stereo unspecified), the activity, negative = inhibition entry was “inactive”.

Take `O=S(=O)(NCCc1nnc2ccc(SCc3ccc(Cl)cc3Cl)nn12)c1ccccc1`: the activity, negative = inhibition result was “inactive”. In the case of `c1coc(CCNc2ncnc3ccc(-c4ccc5c(c4)OCO5)cc23)c1` it was “inactive”. As to `O=C(CSCc1cnn(-c2ccccc2)c1-n1cccc1)NCc1ccc(Cl)cc1`, the activity, negative = inhibition result was “inactive”. On to `CC(C)c1ccc(NC(=O)C2CCN(c3nc(-c4ccc(C(C)C)cc4)no3)CC2)cc1`, for which the activity, negative = inhibition result was “inactive”.

With `Cc1ccc(S(=O)(=O)N2CCN(c3nc(-n4cnc5ccccc54)nc4ccccc34)CC2)cc1`, the activity, negative = inhibition entry was “inactive”. For `CC(=O)N1CCCc2ccc(NS(=O)(=O)c3ccc(F)cc3F)cc21` the value was “inactive”.
